# Test results from PubChem BioAssay AID485297 (National Center for Advancing Translational Sciences (NCATS), 2010).
# Hit rate of the full screen: of about 320,000 compounds, about 9,100 (2.8%) were called active. Where a call stands in place of a potency, no number is given. Roughly 3% stayed inconclusive and do not appear here. Many of the other results were omitted from the sample, so actives are more common in it than they were. Unmarked numbers belong to inactive results. Calls follow the shape of the dose curve; as a rule, active = well fitted activation curve with a large enough effect; inconclusive = small, poorly fitted or top-dose-only effect; inactive = no such curve, though single readings can be large or run the other way.
# Assay: qHTS Assay for Rab9 Promoter Activators; also: nearly all actives have a fitted effect of over 60% in size
# Conditions: Huh7 Rab9 promoter-luciferase reporter, luminescence, 24 h; series mostly up to 9.22 µM
# Text: NIH Chemical Genomics Center [NCGC] NIH Molecular Libraries Probe Production centers Network [MLPCN] MLPCN Grant: MH089537-01 Assay Submitter (PI): Yiannis A. Ioannou NCGC Assay Overview: Niemann Pick Type C (NPC) is a rare neurodegenerative lipidosis that is characterized by lipid storage in the endosomal/lysosomal system. Treatment modalities for this devastating disease are currently non-existent due to the severe obstacles associated with accessing the central nervous system with proteins or genes (Ioannou, 2000). We have developed a new paradigm, termed "Orphan Receptor Bypass Therapy" (ORByT), to address these disorders. This paradigm posits the existence of endogenous "suppressor" proteins whose expression can dramatically improve LSD pathogenesis. The goal is the identification/discovery of small chemical compounds that can modulate the expression of these proteins and provide a new treatment modality for these devastating disorders. One such protein whose overexpression reverses aspects of the NPC phenotype is Rab9. We have developed and optimized a cell based luciferase reporter assay in 1536 well format for the identification of up-regulators of the Rab9 promoter.
# The Rab9 promoter is cloned in front of the luciferase reporter gene, therefore […] promoter activation results in luciferase expression. Frozen stock of the Rab9 promoter transfected Huh7 cells were obtained from the laboratory of Dr. Yiannis Ioannou (The Mount Sinai School of Medicine, New York, NY). Cells were propagated and maintained at NCGC in medium containing RPMI-1640 supplemented with 10% FBS, 2mM L-glutamine, and 50ug/ml penicillin/streptomycin. Cells were harvested in and plated for assays in OP-MEM I reduced-serum medium supplemented with 10% FBS. The Amplite luciferase reporter gene assay kit was purchased from ABD Bioquest and prepared/stored according to manufacturers recommendations. qHTS Assay Setup: 1.Dispensed 5ul of Huh7 cells stably expressing Rab9-luciferase at a density of 1500 cells per well 1536-well plates. 2.Incubate cells at 37C, 5% CO2, and 95% humidity for 2 hours. 3.Transferred 23nl per well of compound in DMSO solution. 4.Incubated at 37C, 5% CO2, and 95% humidity for 24 hours. 5.Dispensed 3ul per well of Amplite reagent(ABD Bioquest) per well. 6.Incubate at ambient for 10 minutes. 7.Read using the luminescence protocol on the ViewLux plate reader (Perkin Elmer).
# Potency is read from the fitted curve at half-maximal effect.
Compound,Potency,"activation, negative = inhibition"
CCCc1cc(C(=O)Nc2ccc(Cl)cn2)cs1,0.447 µM (active),
COc1ccc(CCNC(=O)COc2ccc3c(c2)OCO3)cc1,inactive,
CN(CC(=O)NCC(c1ccccc1)N1CCCC1)S(=O)(=O)c1ccc(Cl)cc1 (stereo not drawn),inactive,
COc1ccc(OC)c(-c2csc(-c3cccs3)n2)c1,inactive,
CC(=O)Oc1cccc(C(=O)Nc2ccccc2NC(=O)c2cccc(OC(C)=O)c2)c1,inactive,
Cc1ccc(C(=O)CN2C(=O)NC3(CCOc4ccccc43)C2=O)s1 (stereo not drawn),inactive,
CCC(C)N(C(=O)CSc1nnnn1-c1ccccc1OC)C1CCS(=O)(=O)C1 (stereo not drawn),inactive,
COc1ccc2c(c1OC)C(=O)OC2Nc1nc(-c2ccccc2)cs1 (stereo not drawn),inactive,
O=C(NC1CCCC1)c1cc(-c2ccccc2)on1,2 µM (active),
COCCn1c(C)cc(C2=NNC(=Nc3ccc(F)cc3)SC2)c1C,3.55 µM (active),
COc1ccc(OCc2cccc(C(=O)N3CCCC3)c2)cc1,0.398 µM (active),
COc1ccc(-n2ncc3c(N4CCCc5ccccc54)ncnc32)cc1,0.794 µM (active),
CS(=O)(=O)c1ccc2nc(NC(=O)c3ccc(Cl)nc3)sc2c1,inactive,
COc1cccc(/C=C/c2ccc3ccccc3n2)c1OC(C)=O,0.447 µM (active),
Cc1ccc(-c2csc(NC(=O)Cn3[nH]c(=O)c4ccccc4c3=O)n2)cc1,inactive,
Cc1ccc(NC(=O)Nc2ccc3oc(C)nc3c2)cc1,1.58 µM (active),
COc1cccc(C(=O)Nc2ccc(N3CCCC3)cc2)c1,1.12 µM (active),
CCC(=O)c1ccc(OCC(=O)N(CC)CC2COc3ccccc3O2)cc1 (stereo not drawn),inactive,
CC(C)(C)C(=O)OCc1nc(-c2ccc(O)c(O)c2)cs1,inactive,
COc1cccc(C2=CC(=O)C[C@H](c3ccc(OC)c(OC)c3)C2)c1,inactive,
CC(=O)c1ccccc1NC(=O)C1CC(=O)N(c2ccc3c(c2)OCCO3)C1 (stereo not drawn),inactive,
COc1ccc(-c2csc(NC3OC(=O)c4ccccc43)n2)cc1 (stereo not drawn),inactive,

Compound,Potency,"activation, negative = inhibition"
COc1cc(SC)ccc1C(=O)N(Cc1ccccc1)c1ccccc1,inactive,
Cc1cc(C)cc(NC(=O)N2CCCCCCC2)c1,inactive,
Cc1ccc(-c2noc(CSc3nnc(-c4cccs4)n3C)n2)cc1,inactive,
Cc1ccc(-n2nc3cc(Cl)c(NC(=O)c4ccco4)cc3n2)cc1,3.55 µM (active),
Cc1ccc(SCCC(=O)NCc2ccccn2)cc1,inactive,
COCCN1CCN(C(=O)c2cc(COc3ccc(F)cc3Cl)on2)CC1,inactive,
Cc1nc2cc(-c3ccc(F)cc3)nn2c(N2CCOCC2)c1C,inactive,
CC(OC(=O)CN1C(=O)c2ccccc2C1=O)C(=O)c1ccccc1 (stereo not drawn),inactive,
Cc1c(NC(=O)c2cc(-c3ccc(Br)cc3)on2)c(=O)n(-c2ccccc2)n1C,inactive,
COc1ccc2nc(NC(=O)[C@@H]3CCCN3C(=O)c3cccs3)sc2c1,inactive,
COc1ccc(C(=O)NC2CCN(C(=S)NCCc3ccccc3)CC2)cc1,inactive,
COc1ccc(S(=O)(=O)Nc2ccc3cn[nH]c3c2)cc1[N+](=O)[O-],inactive,
CCOC(=O)CCCNC(=O)COC(=O)/C=C/c1ccc2c(c1)OCO2,inactive,
CC1CC(C)CN(C(=O)COC(=O)c2ccc3ncsc3c2)C1 (stereo not drawn),inactive,
Cc1cc(C(=O)CSc2nc(N)cc(=O)[nH]2)c(C)n1-c1cccc(F)c1,inactive,
Cc1nc(NC(=O)c2ccc3c(c2)OCCO3)ccc1Br,0.562 µM (active),
Cc1ccc(S(=O)(=O)CCC(=O)OCC(=O)NCCc2ccc(S(N)(=O)=O)cc2)cc1,inactive,
COc1cc(F)c(C2=CC(=O)CC(C)(C)C2)cc1F,inactive,
O=C(O)c1cccc(S(=O)(=O)N2CC=C(c3ccccc3)CC2)c1,inactive,
COc1cccc(NC(=O)CN(C)C(=O)/C=C/c2cn(-c3ccccc3)nc2-c2cccs2)c1,inactive,
Cc1cc(C(C)(C)C)n2nc(C)c(-c3ccccc3)c2n1,inactive,
O=C(CCNC(=O)c1ccc(Cl)cc1)NC1CCCc2ccccc21 (stereo not drawn),inactive,

Compound,Potency,"activation, negative = inhibition"
COc1ccc(CCC(=O)N2CCN(S(=O)(=O)c3ccc(OC)cc3)CC2)cc1,inactive,
O=C(CCNC(=O)c1ccc([N+](=O)[O-])cc1)NC1CCCCC1,inactive,
O=c1c(-c2ccccc2)coc2c(CN3CCOCC3)c(O)ccc12,inactive,
CC(C)N(Cc1nnc(-c2ccccc2Br)o1)C(=O)c1cc(Cl)nc2ccccc12,inactive,
COC(=O)c1cc(-c2cccs2)nc2ccccc12,,-3.27% [at 1.84 µM]
CCOc1ccc(S(=O)(=O)N2CCC(C(=O)NCC(=O)Nc3cccc(Cl)c3C)CC2)cc1,inactive,
COc1ccc(NC(=O)c2ccc(C#CC(C)(C)O)cc2)cc1,inactive,
Cc1cc(C)c2nc(SCC(=O)N(C)C3CCS(=O)(=O)C3)cc(C)c2c1 (stereo not drawn),inactive,
O=C(CNC(=O)c1ccccc1Br)NNC(=O)c1cccs1,inactive,
Cc1csc(SCC(=O)N(c2ccccc2)C(C)C)n1,inactive,
Nc1ccn(CC(=O)N2CCN(c3ccccn3)CC2)c(=O)n1,inactive,
Cc1ccc(-n2nc3ccc(NC(=O)/C=C/c4ccco4)cc3n2)cc1C,inactive,
COc1ccc2c(Cl)c(C(=O)NCc3ccco3)sc2c1,3.16 µM (active),
O=C(CCN1c2ccccc2Sc2ccccc21)Nc1ccccc1,inactive,
CC(C)CNC(=O)C(=O)Nc1ccc(N(C)C)cc1,3.16 µM (active),
CN(C(=O)CC1C(=O)NCCN1Cc1ccc2ccccc2c1)C1CCOCC1 (stereo not drawn),inactive,
COc1ccc(C2COC(=O)C2=N)c(NC(=O)c2ccccc2)c1 (stereo not drawn),inactive,
CC(C)(CNC(=O)CNC(=O)C1CCCCC1)N1CCOCC1,inactive,
c1cnc(N2CCN(c3ccc4ccccc4n3)CC2)nc1,3.16 µM (active),
Cc1cc(C)cc(OCC(=O)Nc2ccc(N3CCOCC3)cc2N2CCOCC2)c1,inactive,
O=C(COC(=O)C1CC2CCCC(C1)C2=O)NC(=O)c1ccccc1 (stereo not drawn),inactive,
COc1ccc(C2/C(=C(/O)c3ccccc3)C(=O)C(=O)N2C)c(OC)c1 (stereo not drawn),inactive,

Compound,Potency,"activation, negative = inhibition"
CN(CCO)Cc1csc2ccc(Br)cc12,inactive,
O=C(N/N=C/c1cccc(Br)c1)c1ccc(N2CCCC2=O)cc1,inactive,
N#CC(=C1CCCC1)c1nc(-c2ccc(Cl)cc2)cs1,3.16 µM (active),
N#Cc1nc(Cc2cccc3ccccc23)oc1NCc1ccc2c(c1)OCO2,inactive,
Cc1cccc(NC(=O)Nc2ccc(OCc3ccccc3)cc2)n1,inactive,
O=C(Nc1cccc(NC(=O)c2ccc(Br)cc2)c1)c1ccccc1,inactive,
O=C(c1cc(COc2cccc(C(F)(F)F)c2)on1)N1CCSCC1,inactive,
Cn1c(CCC(=O)OCC(=O)NCc2ccccc2Cl)nc(=O)c2ccccc21,inactive,
CN(C)S(=O)(=O)c1cccc(NC(=S)N/N=C/C(=O)c2ccccc2)c1,inactive,
CC(=O)NC1C(Oc2ccc(C)cc2)OC2COC(c3ccco3)OC2C1O (stereo not drawn),inactive,
O=C(Nc1cccc(-c2nc3ncccc3o2)c1)c1ccco1,inactive,
CC(C)CCNC(=O)c1ccc2c(Cl)c3c(nc2c1)CCC3,0.794 µM (active),
CN1CCN(c2ccc(NC(=O)c3ccc4c(c3)OCCO4)cc2Cl)CC1,2 µM (active),
CSCCC(NC(=O)COc1ccccc1)C(=O)N(C)CC(=O)Nc1ccc(C)cc1 (stereo not drawn),inactive,
CC(C)c1ccc(Nc2ncccc2C#N)cc1,3.55 µM (active),
Cc1ccc(COC(=O)CN2C(=O)NC3(CCCC3)C2=O)cc1,inactive,
COc1ccccc1-c1cc(C(=O)NCCCn2ccnc2)no1,inactive,
O=C(NCCCc1ccccc1)c1cc(COc2c(F)cccc2F)on1,inactive,
O=C(Nc1ccccc1F)c1ccc2c(c1)OCO2,2.82 µM (active),
Cc1cccc(C(=O)OCC(=O)Nc2ccc(F)cc2)c1,inactive,
O=S(=O)(NCCCCCCNS(=O)(=O)c1c(F)cccc1F)c1ccc2c(c1)OCCO2,inactive,
COc1ccc(-c2noc(CN(C)S(=O)(=O)c3ccc(C)cc3)n2)cc1,inactive,

Compound,Potency,"activation, negative = inhibition"
CS(=O)(=O)c1sc2nc(-c3ccccc3)cc(-c3ccccc3)c2c1N,inactive,
O=C(Nc1ccccc1)c1ccc2c(c1)OCO2,2.51 µM (active),
CCCCN1C(=O)C(=O)N(CC(=O)Nc2cccc(C(C)=O)c2)C1=O,inactive,
COc1ccc(Nc2ncc(F)c(N3CCOCC3)n2)cc1,0.891 µM (active),
COC(=O)Cc1ccc(OCC(=O)NC2CCCC2)cc1,inactive,
O=C(NCCN1CCOCC1)c1cccc(S(=O)(=O)Nc2ccc(F)cc2)c1,inactive,
CN(C)CCCN(C(=O)c1ccc(S(=O)(=O)N2CCCCCC2)cc1)c1nc2cc3c(cc2s1)OCCO3,inactive,
COc1cc2ccccc2cc1C(=O)Nc1ccccc1C,inactive,
CCOC(=O)CSc1nccc(N(C)C)c1C#N,inactive,
COc1cc(/C=N/N2CCN(c3ccccc3)CC2)ccc1OC(C)=O,inactive,
Cc1ccccc1Nc1nc(N)nc(CN2CCN(c3ccccn3)CC2)n1,inactive,
O=C(CNC(=O)c1ccccc1)NCC(=O)OCC(=O)c1ccccc1,inactive,
COc1ccc2c(c1OC)C(=O)c1ccccc1C2=O,3.98 µM (active),
CC(=O)c1sc(NC(=O)CCN2C(=O)C3CC=CCC3C2=O)nc1-c1ccccc1 (stereo not drawn),inactive,
Cc1cccc(NC(=O)NC(=S)NC(=O)c2ccccc2)c1,inactive,
Cc1ccc(NS(=O)(=O)c2ccc3c(c2)CC(=O)N3)cc1Cl,inactive,
FC(F)(F)c1cnc(Oc2ccccc2-c2nnc(-c3ccc(Cl)cc3)o2)c(Cl)c1,inactive,
O=C(Nc1cccc(S(=O)(=O)Nc2ccc(Cl)cc2)c1)c1ccc2c(c1)OCCO2,inactive,
COc1ccc(C(=O)NC2=NCCS2)c(OC)c1,1.41 µM (active),
Cc1cc(C)nc(Nc2ncn[nH]2)n1,inactive,
